This note sets out measurements from PubChem BioAssay.

A short description of test [1]: Wnt pathway potentiators raising nuclear beta-catenin – imaging, WNT3A-conditioned medium, mouse C2C12, NPC library, primary screen (AID 1117326). Also: reference of the scale not given here. The conditions noted are these: stronger effect = higher value.
A short description of test [2]: stimulators of insulin release from INS-1E, primary screen, cell-based, 5 mM glucose, NPC library (AID 1117329;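 active = compound raises insulin release from rat beta cells at 5 mM glucose, no numeric limit stated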; also: reference of the scale not given here). The conditions noted are these: rat INS-1E insulin secretion, at 10 µM, stronger effect = higher value.
Test [3] can be described thus: growth inhibition of GSK3B-pretreated HCT116 cells – cell-based, CellTiter-Glo, 0.2 to 20 µM (AID 1117336;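 active = compounds lowering colon cancer cell viability after pretreatment blocking the GSK3B kinase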). The conditions noted are these: HCT116 viability after GSK3B inhibitor, at 20 µM, stronger effect = higher value. For orientation: ATP-based viability assays read luminescence as a measure of living cells.
Test [4] in a line: inhibition of endothelial tube formation, primary screen, imaging, VEGF stimulated, CD31 staining, tube area, NPC library (AID 1117340;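 active = compound that reduces growth-factor-driven endothelial tube area in a mixed cell culture, no cutoff stated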). The conditions noted are these: VEGF-stimulated ADSC/ECFC co-culture, at 10 µM, stronger effect = higher value.
A short description of test [5]: GLP1 release stimulators, primary, NCI-H716, NPC library (AID 1117341;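 active = compound raises GLP1 secretion from the human gut endocrine cells, with no numeric limit stated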; also: reference of the scale not given here). To be noted: NCI-H716 cells, at 10 µM, stronger effect = higher value.
Test [6] in a line: HCT116 colon cancer cell growth inhibition, primary screen, CellTiter-Glo luminescence, NPC library (AID 1117342;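 active = compounds that lower survival of HCT116 colon cancer cells in the luminescence readout, no numeric limit stated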). To be noted: at 20 µM (top of the series).
A short description of test [7]: reduced SW480 viability measured with CellTiter-Glo, NPC library, primary (AID 1117343;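 active = compounds that lower viability of the colon cancer cells in the luminescence readout, with no numeric limit stated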). To be noted: CellTiter-Glo luminescence; at 20 µM (top of the series).
Test [8] can be described thus: NPC library primary testing for decreased DLD-1 cell viability via CellTiter-Glo (AID 1117346;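 active = compounds that lower survival of DLD-1 colon cancer cells in the luminescence readout, no cutoff given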). The conditions noted are these: DLD-1 viability, CellTiter-Glo luminescence; at 20 µM (top of the series).

Activity calls are given as the source filed them. Rule as the data show it, unless noted: active = nuclear beta-catenin stimulation mostly above about 4.2% (no sharp cut-off); inactive = mostly below about 10%.

As for `COc1ccc2cc(Br)ccc2c1`, the nuclear beta-catenin stimulation in test [1] (at 10 µM) is -0.6% (inactive); in test [1] (stimulation, at 2 µM) it was -0.3%. For the same compound, in test [2], the insulin secretion stimulation was 0.9% (inactive). Further, in test [3], the viability decrease is -1.1% (inactive). The tube area decrease in test [4] is 3.3% (inactive). In addition, in test [5], the GLP1 secretion stimulation was -5% (inactive). For the same compound, the inhibition of viability in test [6] was -2.2% (inactive). Also, the viability decrease (inhibition) in test [7] is -5.1% (inactive); in test [8], -6% (inactive).

For `COc1ccc2cc1Oc1cc3c(cc1OC)CC[N+](C)(C)[C@H]3Cc1ccc(cc1)Oc1c(OC)c(OC)cc3c1[C@@H](C2)[N+](C)(C)CC3`, the nuclear beta-catenin stimulation was 0.3% (inactive) in test [1] (at 10 µM) and -0.1% in test [1] (stimulation, at 2 µM). Also, the insulin secretion stimulation in test [2] is 0.65% (inactive). In test [3], the viability decrease was 13.2% (inactive). In test [4], the tube area decrease is 3.3% (inactive). Moreover, in test [5], the GLP1 secretion stimulation is 2.3% (inactive). The inhibition of viability in test [6] was 7.8% (inactive). For the same compound, the viability decrease (inhibition) is 14% (inactive) in test [7] and 6.2% (inactive) in test [8].

On to `O=C(Nc1ccc([N+](=O)[O-])cc1)Nc1ccc([N+](=O)[O-])cc1`, for which the nuclear beta-catenin stimulation in test [1] (at 10 µM) is 3.2% (inactive); in test [1] (stimulation, at 2 µM), 1.9%. Besides, the insulin secretion stimulation in test [2] was -3.6% (inactive). For the same compound, the viability decrease in test [3] is -7.9% (inactive). Further, in test [4], the tube area decrease was 62.3% (active). Further, in test [5], the GLP1 secretion stimulation was -0.9% (inactive). In test [6], the inhibition of viability is -44.5% (inactive). The viability decrease (inhibition) was 44.3% (inactive) in test [7] and -16.4% (inactive) in test [8].

As to `CO/N=C(/C(=O)N[C@@H]1C(=O)N2C(C(=O)O)=C(Cn3nnc(C)n3)CS[C@H]12)c1csc(N)n1`, the nuclear beta-catenin stimulation in test [1] (at 10 µM) is -0.1% (inactive); in test [1] (stimulation, at 2 µM), -1%. In test [2], the insulin secretion stimulation is 3.2% (inactive). Besides, the viability decrease in test [3] is 2.9% (inactive). The tube area decrease in test [4] was 13.4% (inactive). The GLP1 secretion stimulation in test [5] was 0.9% (inactive). The inhibition of viability in test [6] is -1.5% (inactive). Moreover, the viability decrease (inhibition) in test [7] was 10.8% (inactive); in test [8], 1% (inactive).

In the case of `Cc1oc(-c2ccccc2)nc1CCC(=O)c1ccc(CC2SC(=O)NC2=O)cc1` (stereo not given), the nuclear beta-catenin stimulation in test [1] (at 10 µM) was 3.2% (inactive); in test [1] (stimulation, at 2 µM), -0.4%. The insulin secretion stimulation in test [2] was 3.5% (inactive). Also, the viability decrease in test [3] is 97.3% (active). Besides, the tube area decrease in test [4] is 9.6% (inactive). Besides, the GLP1 secretion stimulation in test [5] is 12.7% (inactive). For the same compound, in test [6], the inhibition of viability was 95.4% (active). In addition, the viability decrease (inhibition) is 120% (active) in test [7] and 96.5% (active) in test [8].

Take `NC(CSCC(=O)O)C(=O)O` (stereo not given): the nuclear beta-catenin stimulation in test [1] (at 10 µM) is 0.1% (inactive); in test [1] (stimulation, at 2 µM), 1.5%. For the same compound, the insulin secretion stimulation in test [2] is -0.7% (inactive). Moreover, the viability decrease in test [3] was -2.5% (inactive). The tube area decrease in test [4] is 18.6% (inactive). Further, the GLP1 secretion stimulation in test [5] was -2.3% (inactive). Further, in test [6], the inhibition of viability was 0.7% (inactive). Moreover, the viability decrease (inhibition) is 0.9% (inactive) in test [7] and -5.3% (inactive) in test [8].

Turning to `CCOC(=O)[C@H](CCc1ccccc1)N[C@H]1CCCN2CCC[C@@H](C(=O)O)N2C1=O`, the nuclear beta-catenin stimulation in test [1] (at 10 µM) is -0.5% (inactive); in test [1] (stimulation, at 2 µM), 0.8%. Besides, the insulin secretion stimulation in test [2] was -0.4% (inactive). Besides, in test [3], the viability decrease is -16.7% (inactive). For the same compound, the tube area decrease in test [4] is -6.5% (inactive). In test [5], the GLP1 secretion stimulation is 4.4% (inactive). For the same compound, the inhibition of viability in test [6] was 4.2% (inactive). Moreover, the viability decrease (inhibition) is 4.5% (active) in test [7] and -2.1% (inactive) in test [8].

Take `CCCc1ccc(C(=O)O)cc1`: the nuclear beta-catenin stimulation was -2% (inactive) in test [1] (at 10 µM) and 2.4% in test [1] (stimulation, at 2 µM). The insulin secretion stimulation in test [2] is 0.6% (inactive). For the same compound, the viability decrease in test [3] is -19.9% (inactive). Also, in test [4], the tube area decrease was 0.8% (inactive). The GLP1 secretion stimulation in test [5] is 1.1% (inactive). For the same compound, in test [6], the inhibition of viability is 7.9% (inactive). Also, the viability decrease (inhibition) is 12.9% (inactive) in test [7] and 11.8% (inactive) in test [8].

On to `CC(C)CCOC(=O)c1ccc(N(C)C)cc1`, for which the nuclear beta-catenin stimulation in test [1] (at 10 µM) was 0% (inactive); in test [1] (stimulation, at 2 µM), 0.7%. In addition, the insulin secretion stimulation in test [2] is 0.4% (inactive). The viability decrease in test [3] is -16.7% (inactive). In addition, the tube area decrease in test [4] is -11.5% (inactive). The GLP1 secretion stimulation in test [5] is 1.7% (inactive). The inhibition of viability in test [6] was 19.9% (inactive). Also, the figures for the viability decrease (inhibition) in test [7] and in test [8] were -6.9% (inactive) and 10.3% (inactive), respectively.

Turning to `CCOC(=O)c1cc(=O)c2c(OCC(COc3cccc4oc(C(=O)OCC)cc(=O)c34)OC(=O)[C@@H](N)CCCCN)cccc2o1`, the nuclear beta-catenin stimulation in test [1] (at 10 µM) is 0.5% (inactive); in test [1] (stimulation, at 2 µM), 1.2%. Moreover, in test [2], the insulin secretion stimulation is -1.2% (inactive). The viability decrease in test [3] is -30% (inactive). For the same compound, the tube area decrease in test [4] was 4.5% (inactive). The GLP1 secretion stimulation in test [5] is 7.5% (inactive). In test [6], the inhibition of viability is -25.1% (inactive). Moreover, the values for the viability decrease (inhibition) in test [7] and in test [8] were -75% (inactive) and -11.5% (inactive), respectively.

On to `CC(C)(C)c1ccc2c(S(=O)(=O)O)c(C(C)(C)C)ccc2c1`, for which the nuclear beta-catenin stimulation in test [1] (at 10 µM) is -2.9% (inactive); in test [1] (stimulation, at 2 µM), -1.4%. For the same compound, the insulin secretion stimulation in test [2] was 0.3% (inactive). The viability decrease in test [3] is -22% (inactive). Besides, the tube area decrease in test [4] is -2.7% (inactive). In addition, the GLP1 secretion stimulation in test [5] is 1% (inactive). For the same compound, in test [6], the inhibition of viability is -18.9% (inactive). The viability decrease (inhibition) was 9% (inactive) in test [7] and -14.4% (inactive) in test [8].

Consider `CC[C@@]1(O)C(=O)OCc2c1cc1n(c2=O)Cc2c-1nc1ccccc1c2/C=N/OC(C)(C)C`, for which the nuclear beta-catenin stimulation in test [1] (at 10 µM) is 38.7% (active); in test [1] (stimulation, at 2 µM) it was 59.7%. Moreover, the insulin secretion stimulation in test [2] is 2.9% (inactive). Moreover, in test [3], the viability decrease is -17.1% (active). Besides, the tube area decrease in test [4] is 59.9% (active). The GLP1 secretion stimulation in test [5] is 14.3% (inactive). In addition, in test [6], the inhibition of viability was 35% (active). Besides, the values for the viability decrease (inhibition) in test [7] and in test [8] were 64.5% (active) and 76.5% (active), respectively.

Turning to `CCC(=O)Oc1ccc2c(c1)CC[C@@H]1[C@@H]2CC[C@@]2(C)[C@H]1C[C@@H](OC(=O)CC)[C@@H]2OC(=O)CC`, the nuclear beta-catenin stimulation in test [1] (at 10 µM) is 1.7% (inactive); in test [1] (stimulation, at 2 µM), 1.2%. For the same compound, in test [2], the insulin secretion stimulation was 2.5% (inactive). For the same compound, the viability decrease in test [3] is -51.4% (inactive). Besides, the tube area decrease in test [4] is 28.9% (inactive). Also, the GLP1 secretion stimulation in test [5] is -6.9% (inactive). The inhibition of viability in test [6] is 31.7% (inactive). Also, the figures for the viability decrease (inhibition) in test [7] and in test [8] were 67.4% (active) and -2.6% (inactive), respectively.

For the compound `CC1c2ccccc2CN1NC(=O)c1ccc(Cl)c(S(N)(=O)=O)c1` (stereo not given), the nuclear beta-catenin stimulation in test [1] (at 10 µM) was 1.2% (inactive); in test [1] (stimulation, at 2 µM), 4.6%. In test [2], the insulin secretion stimulation was 1.65% (inactive). Further, in test [3], the viability decrease is 26.4% (inactive). In addition, the tube area decrease in test [4] is -9.7% (inactive). Besides, in test [5], the GLP1 secretion stimulation is -1.8% (inactive). In addition, the inhibition of viability in test [6] is 1.4% (inactive). The viability decrease (inhibition) in test [7] is -21.1% (active); in test [8] it was -10.8% (inactive).

As for `O=C(NCCc1c[nH]c2ccccc12)c1cccnc1`, the nuclear beta-catenin stimulation in test [1] (at 10 µM) is 1% (inactive); in test [1] (stimulation, at 2 µM), 1.7%. In addition, the insulin secretion stimulation in test [2] is -2.7% (inactive). Further, the viability decrease in test [3] is 6.55% (inactive). Moreover, the tube area decrease in test [4] is 35.9% (inactive). Also, the GLP1 secretion stimulation in test [5] is 0.6% (inactive). In test [6], the inhibition of viability is -5.5% (inactive). The viability decrease (inhibition) in test [7] was 71.3% (active); in test [8], -0.95% (inactive).
